Screens from PubChem.
Avidin bead fluor: green autofluorescence of compounds with avidin beads – biophysical, 488/530 nm, flow cytometry, artefact control, profiling panel; AID 1775, 2009; 220,000 tested, 0.38% active; fluorescence (KMESF) at 10 µM; compound fluorescence 488/530 nm; hits give high values; in the data active = fluorescence above about 47
RGS7-Gao: RGS7-Galphao binding modulators, primary screen, biochemical, multiplexed bead flow cytometry. Guanine nucleotide-binding protein G(o) subunit alpha (Homo sapiens), P09471. 220,000 tested, 0.35% active. actives lie on both sides. binding response (% of control), % at 10 µM; in the data active = binding response below about 49% or above about 150%; inconclusive = no clear call, values can overlap the other calls; inactive = in between;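 note: fluorescent Galphao held in activated GDP-AlF4 state binding bead-coupled RGS7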
GSH bead fluor: compound fluorescence on glutathione beads, profiling panel, artefact control, biophysical, 488/530 nm, flow cytometry; GSH beads flow cytometry, compound fluorescence 488/530 nm; hits give high values; 190,000 tested, 0.25% active; AID 1776, 2009; fluorescence (KMESF) at 10 µM; in the data active = fluorescence above about 89;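 note: glutathione beads carrying GST-tagged Bcl family fusion proteins plus one bare bead set; values are compound well signal with DMSO vehicle wells as background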
RGS4-Gao reg: modulators of RGS4 binding to Galphao, primary screen, biochemical, multiplexed bead flow cytometry; Guanine nucleotide-binding protein G(o) subunit alpha (Homo sapiens), P09471; actives lie on both sides; binding response (% of control), % at 10 µM; 220,000 tested, 0.33% active; in the data active = binding response below about 49% or above about 150%; inactive = in between;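 note: fluorescent Galphao activated with aluminum fluoride binding bead-coupled RGS4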
RGS8-Gao: RGS8-Galphao binding modulators, primary screen, biochemical, multiplexed bead flow cytometry; 220,000 tested, 0.34% active; actives lie on both sides; response (percent of control binding), % at 10 µM; AID 1423, 2008; Guanine nucleotide-binding protein G(o) subunit alpha (Homo sapiens), P09471; in the data active = response below about 60% or above about 140%; inactive = in between;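 note: Galphao activated as the GDP aluminium fluoride complex binding bead-coupled RGS8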
RGS16-Gao HTS: modulators of RGS16 binding to Galphao, primary screen, biochemical, human proteins, multiplexed bead flow cytometry. Regulator of G-protein signaling 16 (Homo sapiens) + Guanine nucleotide-binding protein …. 220,000 tested, 0.38% active. bead-based flow cytometry RGS16-Galphao binding, fluorescence; actives lie on both sides. binding response (% of control), % at 10 µM; call rule not given here;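 note: Galphao activated by GDP with aluminum fluoride before binding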
Target sequence (O15492 whole entry, looked up): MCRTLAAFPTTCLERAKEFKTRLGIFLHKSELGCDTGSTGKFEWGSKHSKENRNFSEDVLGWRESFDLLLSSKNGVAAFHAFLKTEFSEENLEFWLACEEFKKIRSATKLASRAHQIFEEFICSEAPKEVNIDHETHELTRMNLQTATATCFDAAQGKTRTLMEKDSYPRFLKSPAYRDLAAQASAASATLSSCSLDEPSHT
Target sequence (P09471 whole entry, looked up): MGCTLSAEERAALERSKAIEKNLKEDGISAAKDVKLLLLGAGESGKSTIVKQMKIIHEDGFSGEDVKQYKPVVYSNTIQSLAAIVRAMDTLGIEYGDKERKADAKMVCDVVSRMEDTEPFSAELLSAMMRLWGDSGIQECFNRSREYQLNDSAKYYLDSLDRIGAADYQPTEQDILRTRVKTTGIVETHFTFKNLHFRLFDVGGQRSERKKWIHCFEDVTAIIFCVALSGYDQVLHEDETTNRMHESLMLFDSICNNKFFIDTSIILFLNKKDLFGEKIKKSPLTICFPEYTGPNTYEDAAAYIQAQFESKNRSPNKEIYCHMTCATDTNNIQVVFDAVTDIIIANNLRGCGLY
* hit, by the source's call. Sampled rows, rich in hits. Any-hit rate of the full collection: about 1.2%.

For CCc1cc2cc(C)ccc2nc1SCC(=O)N1CCN(C(=O)c2ccco2)CC1 the results were Avidin bead fluor 7, RGS7-Gao 95, GSH bead fluor 254*, RGS4-Gao reg 94, RGS8-Gao 106 and RGS16-Gao HTS 125.
Screening CCCn1cc(S(=O)(=O)CC(=O)Nc2ccc(OC)cc2OC)c2ccccc21 returned Avidin bead fluor 5, RGS7-Gao 92, GSH bead fluor 130*, RGS4-Gao reg 84, RGS8-Gao 95 and RGS16-Gao HTS 93.
Screening CC1CCC2C(=O)N(c3ccccc3OC(=O)c3ccccc3F)C(=O)C2C1 (stereo not drawn) returned Avidin bead fluor 11, RGS7-Gao inconclusive, GSH bead fluor 12, RGS4-Gao reg 102, RGS8-Gao 100 and RGS16-Gao HTS 104.
O=C(NCc1ccc2c(c1)OCO2)c1c[nH]c2ccc(S(=O)(=O)N3CCOCC3)cc2c1=O was read as Avidin bead fluor 9, RGS7-Gao 94, GSH bead fluor 28, RGS4-Gao reg 96, RGS8-Gao 86 and RGS16-Gao HTS 50.
For CCN(CC)S(=O)(=O)c1cccc(NC(=O)COC(=O)c2ccc(Br)o2)c1 the results were Avidin bead fluor 4, RGS7-Gao 100, GSH bead fluor 255*, RGS4-Gao reg 98, RGS8-Gao 92 and RGS16-Gao HTS 60.
Screening CCN1CCOC(CC(=O)Nc2ccc([N+](=O)[O-])cc2)C1=O (stereo not drawn) returned Avidin bead fluor 8, RGS7-Gao inconclusive, RGS4-Gao reg 103, RGS8-Gao 100 and RGS16-Gao HTS 101.
For CC(=O)N1CCC2(CC1)C(C#N)=C(N)OC1=C2C(=O)CC(C)(C)C1 the results were Avidin bead fluor 51*, RGS7-Gao 109, GSH bead fluor 12, RGS4-Gao reg 103, RGS8-Gao 99 and RGS16-Gao HTS 103.
`CC(C)(C)NC(=O)C(OC(=O)c1cccs1)c1ccc(C#N)cc1` (stereo not drawn) gave Avidin bead fluor 13, RGS7-Gao 102, GSH bead fluor 16, RGS4-Gao reg 103, RGS8-Gao 102 and RGS16-Gao HTS 110.
Screening COc1cc(Cl)c(C)cc1NC(=O)CNC(C)c1ccccc1OC (stereo not drawn) returned Avidin bead fluor 16, RGS7-Gao 90, GSH bead fluor 21, RGS4-Gao reg 93, RGS8-Gao 85 and RGS16-Gao HTS 50.
`C=CCOC(=O)c1cc(-c2ccc(/C=C3\C(=O)NC(=O)C(C#N)=C3C)o2)ccc1Cl` gave Avidin bead fluor 5, RGS7-Gao 83, GSH bead fluor 260*, RGS4-Gao reg 79, RGS8-Gao 93 and RGS16-Gao HTS 81.
Screening O=C(Nc1nc2c(s1)CCCC2=O)c1cnccn1 returned Avidin bead fluor 8, RGS7-Gao 96, GSH bead fluor 269*, RGS4-Gao reg 99, RGS8-Gao 102 and RGS16-Gao HTS 101.
Cc1cc(/C=C2\SC(=S)N(C)C2=O)c(C)n1-c1cccc(O)c1 was read as Avidin bead fluor 6, RGS7-Gao inconclusive, RGS4-Gao reg 96, RGS8-Gao 102 and RGS16-Gao HTS 99.
Screening Cc1cc(C)n(-c2nc(NCC(C)O)c3c4c(sc3n2)CCCC4)n1 (stereo not drawn) returned Avidin bead fluor 47*, RGS7-Gao 100, GSH bead fluor 24, RGS4-Gao reg 101, RGS8-Gao 103 and RGS16-Gao HTS 100.
CC(O)C1C(=O)OC2(C)CC(C)(C)NC(=S)N12 (stereo not drawn) was read as Avidin bead fluor 5, RGS7-Gao 106, GSH bead fluor 119*, RGS4-Gao reg 112, RGS8-Gao 103 and RGS16-Gao HTS 112.
`Cc1cc(C(=O)Nn2c(C)nc3ccccc3c2=O)ccc1[N+](=O)[O-]` gave Avidin bead fluor 12, RGS7-Gao 101, GSH bead fluor 12, RGS4-Gao reg 95, RGS8-Gao 99 and RGS16-Gao HTS 95.
`CCN(CC)CCn1c(=N)n(CC(O)COc2ccccc2)c2ccccc21` (stereo not drawn) gave Avidin bead fluor 51*, RGS7-Gao inconclusive, RGS4-Gao reg 113, RGS8-Gao 91 and RGS16-Gao HTS 87.
